# Measurements: PubChem BioAssay AID1851 (National Center for Advancing Translational Sciences (NCATS), 2009)
# The campaign covered roughly 16,000 compounds. About 5,800 (36%) were called active. Another 23% or so got no clear call; they are omitted. Calls follow the shape of the dose curve; as a rule, active = well fitted curve in the direction sought with a large enough effect; inconclusive = small, poorly fitted or top-dose-only effect, or effect the other way; inactive = no such curve, though single readings can be large or run the other way. The list shows a part of the results.
# Molecular target: Cytochrome P450 2C19 (Homo sapiens) (UniProt P33261)
# Test: Cytochrome panel assay with activity outcomes
# Conditions: recombinant CYP, pro-luciferin dealkylation, luminescence, p450-cyp2c19; series mostly up to 57.1 µM; activity, negative = inhibition: at the top concentration
# % is scaled to controls: 0 for no effect and ±100 for the full control effect.
# Sequence of Cytochrome P450 2C19 (Homo sapiens) (P33261 whole entry, looked up): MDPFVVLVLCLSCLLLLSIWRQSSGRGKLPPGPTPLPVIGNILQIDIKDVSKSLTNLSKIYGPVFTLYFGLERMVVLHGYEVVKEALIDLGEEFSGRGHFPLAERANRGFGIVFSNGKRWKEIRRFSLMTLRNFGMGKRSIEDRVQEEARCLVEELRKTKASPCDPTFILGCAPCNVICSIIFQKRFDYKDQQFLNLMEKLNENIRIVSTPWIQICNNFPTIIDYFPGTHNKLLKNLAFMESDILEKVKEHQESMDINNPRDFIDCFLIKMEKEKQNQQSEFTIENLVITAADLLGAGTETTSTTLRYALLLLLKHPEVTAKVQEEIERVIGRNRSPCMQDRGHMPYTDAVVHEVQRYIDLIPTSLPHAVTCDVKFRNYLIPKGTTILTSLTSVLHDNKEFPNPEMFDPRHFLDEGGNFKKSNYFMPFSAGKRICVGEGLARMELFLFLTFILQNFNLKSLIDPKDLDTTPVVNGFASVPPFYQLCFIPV
SMILES,AC50,"activity, negative = inhibition"
Cc1ccc(C(=O)O/N=C\c2ccc(N3CCCCC3)c([N+](=O)[O-])c2)cc1,1.58 µM (active),–
CN(C)C(=O)c1ccc(-c2nc(Nc3ccccc3)c3ccccc3n2)cc1,15.8 µM (active),–
O=C(N/N=C1/C[C@@H](O)[C@@H](O)[C@@H]2[C@@H]3C(=O)N(Cc4ccccc4)C(=O)[C@H]3CC[C@H]12)OCc1ccccc1,–,0.945% [at 11.4 µM] (inactive)
COc1ccc2cc3cc(C(=O)NCCN4CCN(c5ccccc5F)CC4)oc3nc2c1,28.2 µM (active),–
Cc1cccc(NC2=NC(=S)N(c3ccc(C(=O)O)cc3)C23CCCCC3)c1,inactive,–
c1ccc2c(CC3NCCN3)cccc2c1,–,28.8% [at 11.4 µM] (inactive)
CNC(=O)NC(=S)NC(=O)c1ccc(OC)cc1,14.1 µM (active),–
Cn1c(=O)c(-c2ccccc2)nc2cncnc21,–,-11.3% (inactive)
CCCCSc1nc(C)cc(NC(=S)Nc2ccc(OC)cc2)n1,2.51 µM (active),–
Cc1ccc(CCNC(=O)C2CC(c3ccccc3[N+](=O)[O-])=NO2)cc1 (stereo unspecified),11.2 µM (active),–
N#Cc1ccccc1-c1ccc2ncnc(NCCN3CCOCC3)c2c1,–,-23.4% (inactive)
CC(C)CN1CCC2(CC1)CCN(C(=O)c1ccncc1)CC2,–,-12.2% (inactive)
Cc1ccc(S(=O)(=O)N[C@@H]2COC(=O)C/C=C\[C@H](C)COC(=O)N[C@@H](C)C(=O)C/C=C\[C@H]2C)cc1,–,-6.82% [at 11.4 µM] (inactive)
O=C(/C=C/c1ccco1)NC(=S)Nc1ccc(N2CCOCC2)c(Cl)c1,11.2 µM (active),–
COCCNC(=O)CCn1nc(-c2ccc(Cl)cc2)ccc1=O,–,3.18% (inactive)
O=C1c2cccc3c(Cl)ccc(c23)C(=O)N1O,–,-13.7% (inactive)
CC(=C/c1ccccc1)/C=N/n1cnnc1,0.355 µM (active),–
Cn1c(SCc2nnc(-c3ccc(F)cc3)o2)nnc1C1COc2ccccc2O1 (stereo unspecified),17.8 µM (active),–
C=CCN=C1CC(C)(C)CC(=O)/C1=C(\O)c1ccccc1,25.1 µM (active),–
CN(C)c1ncc2nc(-c3cccs3)c(=O)n(CCc3ccccc3)c2n1,–,-44.5% (inactive)
COc1cc(NC(=O)Cc2c(C(=O)O)[nH]c3ccccc23)cc(OC)c1OC,–,5.48% (inactive)
CCN1CCc2nc(NC(=O)CC(c3ccccc3)c3ccccc3)sc2C1,8.91 µM (active),–
COC(=O)[C@H]1C[C@@H]1[C@H](NC(C)=O)c1ccccc1,–,-28.9% (inactive)
CC1(CCC(=O)OC2CCCCC2)OCCO1,–,-35.8% [at 11.4 µM] (inactive)
COCCNc1nc(SCc2ccccc2)nc2sc3c(c12)CCC3,4.47 µM (active),–
O=C1NC(c2cccc([N+](=O)[O-])c2)=CCN1c1ccccc1O,6.31 µM (active),–

SMILES,AC50,"activity, negative = inhibition"
O=C1Nc2ccccc2/C1=N/c1sc2c(c1C(=O)NCCc1ccccc1)CCCC2,2.51 µM (active),–
COc1ccc(COC(=O)N/N=C2/C[C@@H](O)[C@@H](O)[C@@H]3[C@@H]4C(=O)N(C(C)(C)C)C(=O)[C@H]4CC[C@H]23)cc1,–,9.85% [at 11.4 µM] (inactive)
CCc1sc(-c2c(C#N)c(N)nc3c2CCCCCC3)cc1[N+](=O)[O-],3.98 µM (active),–
CCCCc1[nH]c(=O)c(C#N)c2c1CCCC2,–,-19.7% (inactive)
CCOC(=O)c1sc(NC(=O)CSc2n[nH]c(-c3ccc(Cl)cc3Cl)n2)c(C#N)c1C,2.24 µM (active),–
CC(C)NC(=O)c1ccccc1NC(=O)/C=C/c1ccc([N+](=O)[O-])cc1,–,-23.5% (inactive)
COc1ccc(CCN(C)Cc2ccc(OCc3ccccc3)c(OC)c2)cc1OC,inactive,–
COc1ccc(NC(=O)c2ccc(COc3ccccc3)o2)cc1,5.62 µM (active),–
O=C(O)C[C@@H]1CCCc2ccccc2[C@H]1O,–,3.65% (inactive)
O=C(c1cnccn1)N1CCC2(CCCN(c3ccccc3)C2)CC1,0.501 µM (active),–
Cc1cc(C)nc(NC(=O)/C=C/c2ccc(Cl)cc2Cl)c1,15.8 µM (active),–
C=CCn1cc(Cl)c(=O)n(CC=C)c1=O,–,-27.6% (inactive)
O=C(c1cc(C(F)(F)F)cc(C(F)(F)F)c1)N1CCC2(CC1)CCN(c1ccncc1)CC2,–,-12% (inactive)
COC(=O)c1ccc(-n2cncn2)c(F)c1,7.08 µM (active),–
C=CCOc1ccc(CNC(C)(C)CO)cc1OCC,inactive,–
CCOC(=O)c1c(-c2cccc(C)c2)csc1NC(=O)c1c(-c2ccccc2)noc1C,–,-30% (inactive)
COC(=O)[C@@H]1CC[C@H](C)[C@@H](c2ccc(C)cc2)N1C(=O)c1ccc(/C=N\O[C@@H](C)CN2CCCc3nc(C)c(C)cc32)cc1,–,24.5% [at 11.4 µM] (inactive)
Cc1ccc2c(c1)N(CC(=O)NC1CCCc3ccccc31)C(=O)CO2 (stereo unspecified),2.51 µM (active),–
O=S(=O)(NCCCCCCc1ccccc1)c1cccc2c(Cl)cccc12,1 µM (active),–
Cc1nc2ccccc2n1CC(=O)N/N=C\C=C\c1ccccc1,7.08 µM (active),–
CC(C)C(O)(C#CCN1CCCC1)c1ccccc1 (stereo unspecified),10 µM (active),–
COc1cc(C)ccc1OCCCOc1ccccc1Br,0.501 µM (active),–
COC(=O)c1ccc(OCC2c3cc(OC)c(OC)cc3CCN2C(=O)C2CC2)cc1 (stereo unspecified),2.51 µM (active),–
Cc1ccc(-n2nc3ccc(NC(=O)c4ccc5c(c4)OCO5)cc3n2)cc1,–,-26.9% (inactive)
Cn1nc(C(F)(F)F)c(/C=N/OCc2c(Cl)cccc2Cl)c1Cl,0.282 µM (active),–
CC(C)CCN1CC(C(=O)N2CCN(c3ccc(F)cc3)CC2)CC1=O (stereo unspecified),–,-56.6% (inactive)

SMILES,AC50,"activity, negative = inhibition"
CS(=O)(=O)N1CCC2(CCCN(C(=O)Nc3cccc(F)c3)C2)CC1,–,-44.5% (inactive)
C[C@@H](C(=O)Nc1ccc2ccccc2c1)[C@@H]1C[C@@]1(C)[C@@H](NC(=O)OCc1ccccc1)c1ccccc1,3.16 µM (active),–
Cc1ccc(O)c(C(=O)c2cc(C#N)c(=O)n(-c3c(C)n(C)n(-c4ccccc4)c3=O)c2)c1,–,-13.2% (inactive)
CSc1nc(Oc2ccc(F)cc2)c2ccccc2n1,7.08 µM (active),–
COc1ccc(OC(=O)c2ccncc2)cc1,1.41 µM (active),–
c1ccc(CN2CC[C@@H](CNc3ncnc4ccccc34)C2)cc1,–,-7.26% [at 11.4 µM] (inactive)
CCn1cnc2sc(C(=O)N3CCN(c4ccc(OC)cc4)CC3)c(C)c2c1=O,10 µM (active),–
Cc1cccc(CNc2ccnc(-c3ccccc3Cl)n2)c1,1.26 µM (active),–
COc1cccc2c1C(=N)c1c(O)c3c(c(O)c1C2=O)C[C@](O)(C(C)=O)C[C@@H]3O[C@H]1C[C@H](N)[C@@H](O)[C@H](C)O1,–,-44.3% [at 11.4 µM] (inactive)
COc1ccc(NC(=O)C2(c3ccc(NC(=O)c4ccc(C)cc4)cc3)CCCC2)cc1,–,23.1% (inactive)
c1ccc(-c2ccccn2)nc1,–,-25.4% (inactive)
O=C(CSCc1c(F)cccc1Cl)NCC1CCCO1 (stereo unspecified),11.2 µM (active),–
CCCNC(=O)N1N=C(c2ccc(N)cc2)c2cc3c(cc2[C@H]1C)OCO3,–,-37.3% (inactive)
O=C(Nc1ccc2ccccc2c1)[C@H]1C[C@@H]1[C@H](NP(=O)(c1ccccc1)c1ccccc1)c1ccccc1,3.16 µM (active),–
O=C(N/C(=C/c1cccs1)c1nc2ccccc2[nH]1)c1ccccc1,–,-29.6% (inactive)
Cc1ccnc(NCn2nnc3ccccc32)c1,15.8 µM (active),–
N[C@H](C(=O)O)[C@H](O)C(=O)O,–,-18% (inactive)
FC(F)(F)c1cc(Sc2ccccc2)nc(-c2ccccn2)n1,–,-107% (inactive)
CCCS(=O)(=O)N1CCCC(C(=O)NCCCOCC)C1 (stereo unspecified),–,19.2% (inactive)
CCOc1cc(CNCCO)cc(Br)c1OCc1ccccc1Cl,7.08 µM (active),–
Cc1c(N(C)CS(=O)(=O)O)c(=O)n(-c2ccccc2)n1C,–,8.53% [at 25.6 µM] (inactive)
CN1CC[C@@]2(CCCN(C(=O)c3cccn3C)C2)C1,–,12.9% (inactive)
Cc1ccc(C(=O)Oc2cc(C)n(C)c(=O)c2)cc1,–,-24.2% (inactive)
CCCCNc1cc(=O)oc2ccccc12,25.1 µM (active),–
COc1ccc(C(OCCN2CCC[C@@H](C(=O)O)C2)(c2ccc(OC)cc2)c2ccc(OC)cc2)cc1,inactive,–
COCCn1c(Cc2ccccc2)nnc1SCc1nc2ccccc2c(=O)[nH]1,–,56% (inactive)

SMILES,AC50,"activity, negative = inhibition"
CC(C)NC(=O)c1ccc2c(=O)n(Cc3ccco3)c(=S)[nH]c2c1,–,-20.7% (inactive)
N#Cc1cccc(-c2nc(NCc3ccccc3)c3ccccc3n2)c1,6.31 µM (active),–
CCOC(=O)CCc1c(C)nc2ncnn2c1C,–,-27.2% (inactive)
NS(=O)(=O)c1cc(Br)c(N=Nc2ccc(O)c3ncccc23)c(Br)c1,–,-10.5% [at 11.4 µM] (inactive)
Cc1c(C(=O)NC2CCCc3ccccc32)oc2ccc(S(=O)(=O)N3CCOCC3)cc12 (stereo unspecified),11.2 µM (active),–
Cc1cc2c(nc1C)CCCN2C[C@@H](O)CN1CCN(C)CC1,–,4.3% [at 11.4 µM] (inactive)
CC(C(=O)Nc1cccnc1)N1C(=O)C2C3C=CC(C3)C2C1=O (stereo unspecified),–,18.2% (inactive)
O=C(O)/C=C(/C(=O)O)[C@]12CCN3CC4=CCO[C@@H]5CC(=O)N[C@@H]1[C@H]5[C@H]4C[C@H]32,–,-10% [at 11.4 µM] (inactive)
CN(C)C(=O)CN(c1ccc2c(c1)OCO2)S(C)(=O)=O,–,-7.35% (inactive)
CCCNC(=O)OC[C@@H]1O[C@H](CCO/N=C(\C)CCN2CCCc3nc(C)c(C)cc32)C=C[C@@H]1Oc1ccc(OC)cc1,–,-43.5% [at 11.4 µM] (inactive)
OCCNCCCOc1cccc(Cl)c1Cl,3.98 µM (active),–
Cc1cc2ccccc2c(=O)n1CC(=O)NCC(=O)N1CCCC1,–,-15.6% (inactive)
CN(C)c1ccnc(-c2ccccc2C(F)(F)F)n1,–,-34.4% (inactive)
CCOC(=O)C1=C(C)NC(=O)N[C@@H]1c1coc2cc(C)cc(C)c2c1=O,–,-27.2% [at 11.4 µM] (inactive)
O=S(=O)(c1ccccc1)N1CCC[C@@]2(CCN(c3ccncc3)C2)C1,0.398 µM (active),–
CCCCN(C)CCCNC(=O)c1ccc(N2CCCC2=O)cc1,–,15.5% (inactive)
COc1cccc2cc(C(=O)CC3(O)C(=O)N(Cc4ccccc4)c4ccccc43)c(=O)oc12 (stereo unspecified),25.1 µM (active),–
CC(C)c1ccc(N2C(=O)CC(Sc3nc4ccccc4o3)C2=O)cc1 (stereo unspecified),1.78 µM (active),–
COc1cc(OC)c(NC(=S)Nc2cccc(C(C)=O)c2)cc1Cl,3.16 µM (active),–
Cc1noc(C)c1-c1nccc(NCCN2CCOCC2)n1,–,-26.3% (inactive)
COc1ccc(NC(=O)N2CCC3(CC2)CCN(C(=O)c2cnccn2)CC3)cc1,25.1 µM (active),–
Cc1ccc2nc(-c3ccccc3)cc(C(=O)NCCCn3ccnc3)c2c1,2 µM (active),–
CN(C)Cc1ccccc1-c1nc(NCc2ccccc2)c2ccccc2n1,–,-36.4% (inactive)
